PfHsp90 set2: inhibits growth of yeast expressing Plasmodium falciparum Hsp90 | S. cerevisiae expressing PfHsp90, BacTiter-Glo ATP, 48 h; yeast lacking PDR1 and PDR3 efflux regulators | inhibition, % at 9.4 µM | 310,000 tested, 0.32% active | AID 504621;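 active means every replicate shows inhibition above about 80%, whatever the replicate mean, limit read from the data; inconclusive means mean inhibition reaches the set limit but some replicate falls short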;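 further: 0% = DMSO neutral controls and 100% = 20 µM radicicol positive controls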
Calb FLC: affects C. albicans growth with fluconazole; growth inhibition, % (no concentration beside the values); 300,000 tested, 0.57% active; AID 1979; C. albicans CaCi-2 (fluconazole-resistant clinical isolate) + fluconazole, Alamar Blue growth, 48 h;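 active means growth inhibition above about 58% in most replicates, limit read from the data, passing the limit was not always enough; inconclusive means exactly half the replicates above a set limit; inactive means most replicates below a set limit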;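 further: all wells also contain fluconazole at 8 µg/ml as a sub-toxic cotreatment; 0% = median of DMSO wells and 100% = median of geldanamycin control wells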
TIM10 inh: growth inhibitors of TIM10 yeast strain; S. cerevisiae TIM10 strain growth, BacTiter-Glo luminescence, 24 h; inhibition, % at 10 µM; 330,000 tested, 1.4% active;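 active means inhibition of 40% or more at the single tested concentration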;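 further: wild-type TIM10 isogenic control strain grown at permissive 25 °C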
tim10-1 inh: tim10-1 yeast growth inhibition. inhibition, % at 20 µM. AID 463190. S. cerevisiae tim10-1 ts strain growth, BacTiter-Glo, 24 h. 330,000 tested, 2.2% active;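 active means inhibition of at least 40%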;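 further: mutant grown at 25 °C; 0% = DMSO wells with yeast and 100% = wells holding no yeast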
SKKanGAS inh: inhibitors of SKKanGAS S. pyogenes growth in kanamycin (SK-promoter or general growth effect). inhibition, % at 7.5 µM. BacTiter-Glo, 6 h. 300,000 tested, 1.3% active. AID 1662;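 active means mean replicate score, as percent of positive control median, at least 50; inconclusive means mean below 50 but one replicate at or above 50; inactive means mean and every replicate below 50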;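 further: strain carries kanamycin resistance gene driven by streptokinase promoter and grows in 40 µg/ml kanamycin; loss of luminescence reflects streptokinase promoter inhibition or plain growth inhibition; 0% = median of DMSO wells and 100% = positive control at its reference dose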
tim23-1 inh: growth inhibitors of tim23-1 mutant yeast; S. cerevisiae tim23-1 growth, BacTiter-Glo luminescence, 24 h; inhibition, % at 20 µM; 330,000 tested, 1.3% active;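 active means growth inhibition of the mutant yeast at or above 50%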;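 further: temperature-sensitive mutant grown at 25 °C; plate controls were DMSO-treated mutant yeast for no effect and medium wells lacking yeast for full effect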
tim10-1 conf: confirmation of tim10-1 mutant yeast growth inhibitors | inhibition, % at 20 µM | shares compounds with tim10-1 inh | 7,400 tested, 56% active | S. cerevisiae tim10-1 ts strain growth, BacTiter-Glo, 24 h;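 active means inhibition of yeast growth at or above a set limit in either of two repeat tests at 20 µM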;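 further: tim10-1 mutant grown at permissive 25 °C to find synthetic lethal compounds; 0% = DMSO yeast wells and 100% = medium wells without yeast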
* hit, by the source's call; ? = inconclusive; / = no result given. Sampled rows, rich in hits. Any-hit rate of the full collection: about 4.7%.

SMILES	PfHsp90 set2	Calb FLC	TIM10 inh	tim10-1 inh	SKKanGAS inh	tim23-1 inh	tim10-1 conf
CCCN(CC(=O)Nc1ccc(C(N)=O)cc1)CC(=O)Nc1ccc(F)c(F)c1F	-12	-4	4	25	5	7	/
Cc1ccc(CNCc2cc3c(C(C)(C)C)nn(-c4ccccc4)c3[nH]c2=O)cc1	/	-13	24	50*	-1	46	39*
CC[C@H](C)[C@H]1CNC(=O)C(=O)N1CC1CCN(CCc2ccccc2)CC1	31	/	/	/	/	/	/
Cc1cc(C(=O)Nc2sc(C)c(C)c2C#N)no1	-5	1	11	43*	4	27	20
O=C(O)c1cnn(-c2nc(-c3ccc(Cl)cc3)cs2)c1C(F)(F)F	-13	6	21	11	26	19	/
Cc1cc(Nc2cccc(Cl)c2)nc(NCc2ccccc2)n1	-8	?	8	45*	17	45	24
CC(=O)Nc1ccc(NC2=C/C(=N/S(=O)(=O)c3cccs3)c3ccccc3C2=O)cc1	-12	?	17	19	4	40	/
c1ccc2c(c1)ccc1nnc(SCc3ccc4c(c3)OCCO4)n12	-9	6	16	45*	-2	40	29*
CCC(C)(C)c1ccc(OCCCC[n+]2ccccc2)c(C(C)(C)CC)c1	-36	/	-120	46*	/	30	37*
N/C(=N\N=C/c1ccc(F)cc1)N/N=C\c1ccc(F)cc1	5	-7	30	44*	-15	49	-72
CC(C)c1ccc(NC(=O)CCCN2C(=S)NC(C)(C)CC2C)cc1 (stereo not given)	/	-11	15	43*	-7	38	10
CC(C)(C)c1ccc(-c2n[nH]c(=S)n2Cc2ccccc2)cc1	17	7	29	45*	4	37	38*
Cc1cc(Cl)ccc1OCCCC(=O)OCC(=O)Nc1cccc(S(N)(=O)=O)c1	1	/	-6	-2	/	-2	/
Cc1cc(=O)n(-c2ccc3ccccc3n2)[nH]1	-15	-6	13	54*	2	12	19
O=C(Nc1cccc(Cl)c1)c1csc(-c2ccccc2)n1	-8	-30	22	44*	13	32	9
Cc1ccc(NC(=S)/N=C(\N)Nc2nc(C)c3cc(C)ccc3n2)c(C)c1	19	-4	32	50*	11	48	37*
CCCCCSc1nc(O)cc(=O)[nH]1	9	-2	3	-6	19	5	/
Cc1cc(N2CCCCC2)nc(SCc2ccc(C#N)cc2)n1	10	1	33	47*	-3	39	28
Cc1cccc(-n2c(O)c(C=Nc3ccccc3-c3n[nH]c(=S)[nH]c3=O)c3ccccc3c2=O)n1	-19	0	4	-10	24	12	/
COc1cc(OC)c2cc(C(=O)N[C@@H](Cc3ccccc3)C(=O)O)n(C)c2c1	-12	7	6	4	5	9	/
O=C(CN1C(=O)COc2ccc(S(=O)(=O)N3CCCC3)cc21)NCc1ccccn1	7	-8	-7	4	-10	-1	/
O=C1CCCN1CCC1CCN(C2CC(=O)N(Cc3ccc(N4CCCC4=O)cc3)C2=O)CC1 (stereo not given)	0	4	13	12	-9	13	/
CC1(C)CC(=O)C2=C(C1)OC1=C(C(=O)CC(C)(C)C1)C2c1ccc(O)cc1O	-18	-2	36	44*	-4	46	35*
CC(C)C(c1nnnn1Cc1ccco1)N1CCN(c2cccc(Cl)c2)CC1 (stereo not given)	5	-8	22	41*	-4	40	15
COc1ccc(-c2[nH]ncc2CN2CCCC(C(=O)c3cccc(OC)c3)C2)cc1 (stereo not given)	21	-1	-18	-1	0	10	/
SMILES	PfHsp90 set2	Calb FLC	TIM10 inh	tim10-1 inh	SKKanGAS inh	tim23-1 inh	tim10-1 conf
CCOc1ccc(C(c2c(C)[nH][nH]c2=O)c2c(C)[nH][nH]c2=O)cc1OC	2	-1	26	42*	-2	50	24
O=[N+]([O-])c1ccc(Nc2cccc3c2[nH]c2c(-c4ccccc4)nccc23)c([N+](=O)[O-])c1	-59	/	/	/	/	/	/
Cc1cccc2nc(-c3cccnc3)c(Nc3ccccc3)n12	-8	0	-3	4	4	10	/
CC(=O)NC12CC3CC(C1)CC(C(=O)N1CCN(S(=O)(=O)c4ccc(C(C)C)cc4)CC1)(C3)C2	-5	-8	13	6	-2	20	/
COc1ccc(NC(=O)CC2C(=O)N(C)C(=S)N2CCc2ccc(F)cc2)cc1 (stereo not given)	/	-16	7	14	6	15	/
CCS(=O)(=O)c1ncc(Cl)c(C(=O)Nc2ccc(S(=O)(=O)N(C)c3ccccc3)cc2)n1	4	0	6	27	-52	32	/
Cc1ccc(NC2=C(Cl)C(=O)OC2OC(=O)c2ccc(C)cc2)cc1 (stereo not given)	17	-3	36	29	-1	43	/
Cc1ccc(C(=O)Nc2ccc(C(=O)NCC3CCCO3)cc2)cc1 (stereo not given)	7	1	-7	5	0	2	/
CN(Cc1c(C(=O)N2CCCCCCC2)nc2ccc(Cl)cn12)C1CCOC1 (stereo not given)	-4	4	2	3	1	18	/
N/C(=N\OC(=O)Cc1ccccc1)c1ccc([N+](=O)[O-])cc1	13	-2	20	39	5	30	/
COc1ccccc1CNC(=O)COC(=O)C1CCN(S(=O)(=O)c2ccc(C)c(C)c2)CC1	9	6	20	19	15	12	/
COc1ccc(N2C(=O)CC(N3CCCCC3)C2=O)cc1 (stereo not given)	-33	-12	-4	10	-16	25	/
COc1ccc(C2c3sc(=O)[nH]c3SCC2C(N)=O)cc1 (stereo not given)	-15	0	10	1	2	-1	/
CC(C)C(c1nnnn1C1CCCCC1)N1CCCc2ccccc21 (stereo not given)	-19	-3	26	44*	12	18	29
CCC(C)NS(=O)(=O)c1ccc(NC(=O)c2ccc([N+](=O)[O-])cc2Cl)cc1 (stereo not given)	13	11	25	46*	-4	31	31*
COc1ccc(-c2ccnc3nc(Sc4ncc(C(F)(F)F)cc4Cl)nn23)cc1	5	26	32	51*	1	46	29
CN(C)c1ccc(/C=c2\sc3nc(-c4ccccc4)nn3c2=O)cc1	/	-2	-4	21	-5	-3	/
Cn1cc(Cl)c(C(=O)Nc2nc3ccccc3s2)n1	-11	-12	31	44*	5	40	21
COc1ccc(NC(=O)CCNS(=O)(=O)c2cccc3nsnc23)c(OC)c1	3	6	12	10	-1	3	/
O=C(NCC(c1cccs1)N1CCOCC1)c1cc(S(=O)(=O)N2CCOCC2)ccc1Cl (stereo not given)	0	/	/	/	/	/	/
COCCNCc1cc(C)n(-c2cc(S(=O)(=O)N3CCOCC3)ccc2N2CCCC2)c1C	3	/	/	/	/	/	/
Cc1cc(Cl)c2oc(C(=O)N(C)Cc3ccon3)c(C)c2c1	-9	-12	-1	29	-2	42	/
Nc1ccc(-c2nc3ccc(N)cc3[nH]2)cc1	11	11	9	-19	-4	10	/
